RecA splice inh: inhibitors of M. tuberculosis RecA intein splicing; P9WHJ3; cell-free RecA intein splicing, fluorescence; inhibition, % (concentration not given with the values); 290,000 tested, 0.75% active; AID 2221; in the data active = inhibition above about 30%;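 also: 0% = vehicle wells and 100% = reference inhibitor control wells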
Mtb FBA inh: inhibitors of M. tuberculosis fructose-bisphosphate aldolase | inhibition, % at 1 µM | purified M. tuberculosis FBA, fluorescence read-out | 360,000 tested, 2.3% active;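 also: 0% = vehicle and 100% = reference inhibitor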
Target sequence (P9WQA3 whole entry, looked up): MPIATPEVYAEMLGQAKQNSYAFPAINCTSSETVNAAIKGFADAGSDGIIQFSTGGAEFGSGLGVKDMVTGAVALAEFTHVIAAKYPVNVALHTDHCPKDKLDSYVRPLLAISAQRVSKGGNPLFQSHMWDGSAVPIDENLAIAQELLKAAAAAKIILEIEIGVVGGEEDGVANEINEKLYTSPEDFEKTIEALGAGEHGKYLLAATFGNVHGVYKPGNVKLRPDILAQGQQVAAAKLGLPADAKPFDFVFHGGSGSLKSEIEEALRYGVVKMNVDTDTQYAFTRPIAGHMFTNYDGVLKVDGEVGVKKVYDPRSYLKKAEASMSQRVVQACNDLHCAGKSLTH
Mtb bLac sens: beta-lactam sensitization of Mtb H37Rv. M. tuberculosis H37Rv growth with meropenem, percent inhibition. inhibition, % at 25 µM. 330,000 tested, 0.27% active; call rule not given here;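 also: growth measured after seven days incubation then overnight dye step; 0% = bacteria only wells and 100% = bacteria with antibiotic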
Rv3671c inh: inhibitors of M. tuberculosis serine protease Rv3671c; inhibition, % at 5.96 µM; 320,000 tested, 0.048% active; AID 2606; in the data active = inhibition above about 38%;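 also: extracellular domain of Rv3671c used as enzyme; 0% = enzyme with DMSO and 100% = no enzyme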
Mtb UGM inh: blocks M. tuberculosis UGM enzyme | purified UGM, fluorescence polarization probe displacement | 320,000 tested, 0.06% active | inhibition, % at 10 µM | P9WIQ1; in the data active = inhibition above about 10%, passing the limit was not always enough
GDH-TPI counter-1: inhibits GDH-TPI coupling enzymes, artifact for Mtb FBA screen | GDH-TPI coupled enzyme counterscreen, NADH absorbance | inhibition, % at 4.8 µM | 360,000 tested, 1.2% active; in the data active = inhibition above about 30%;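 also: 0% = DMSO wells and 100% = wells lacking the enzyme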
Mtb FBA confirm: Mtb FBA inhibition, confirmed; shares compounds with Mtb FBA inh; purified M. tuberculosis FBA, fluorescence read-out; inhibition, % at 1 µM; 5,600 tested, 78% active;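 also: 0% = vehicle wells and 100% = reference inhibitor wells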
GDH-TPI counter-2: GDH-TPI inhibition counter-screen for FBA inhibitors | shares compounds with Mtb FBA inh | GDH-TPI coupled enzyme counterscreen, fluorescence | inhibition, % at 1 µM | 5,600 tested, 81% active | AID 652141; in the data active = inhibition above about 10%
* marks the source's active call; other numbers are inactive results; · = no result given; + = active, no number. Most compounds without a hit are left out; they make up all but 4% or so of the library. Rule as the data show it, unless noted: active = inhibition above about 27%; inactive = the rest.

SMILES | RecA splice inh | Mtb FBA inh | Mtb bLac sens | Rv3671c inh | Mtb UGM inh | GDH-TPI counter-1 | Mtb FBA confirm | GDH-TPI counter-2
Cc1ccc(OCC(=O)Nc2ccc(O)c(C(=O)O)c2)cc1C | 1.8 | 71.5* | -2.2 | 5.2 | 1.5 | -6.5 | + | +
CCn1c(-c2ccc(N)cc2)nc2ccccc21 | -0.7 | 82.5* | 1.6 | 5.3 | -1.1 | 3.4 | 101.5* | 77.7*
COc1ccc(OC)c(/C=C/C(=O)NCCc2nc3ccccc3[nH]2)c1 | · | 50.0* | 0.7 | -2.4 | 0.8 | 16.1 | 82.9* | 52.8*
CCC(=O)Nc1cc2nn(-c3ccc(OC)cc3)nc2cc1C | 4.7 | 65.9* | 0.7 | -4.6 | -0.9 | 3.3 | 39.0* | 27.9*
c1csc(-c2nc3ccccn3c2NC2CCCCC2)c1 | -8.0 | 42.9* | 1.0 | 4.6 | 1.3 | 7.9 | 0.7 | -4.0
Fc1ccc(-n2c(-c3cccs3)nc3nc4ccccc4nc32)cc1 | -16.1 | 80.8* | 8.2 | 3.5 | 0.8 | 4.4 | 0.3 | -4.3
COCCCNC(=O)C[C@H]1C[C@H](C(=O)N(C(C)C)C(C)C)[C@@]2(C)c3[nH]c4cc(-c5ccco5)ccc4c3CCN2C1=O | · | 31.5* | · | · | · | 11.5 | 128.1* | 104.4*
CCN1CCN(S(=O)(=O)c2ccc(Cl)c(C(=O)N(C)CCOc3ccc(Cl)cc3)c2)CC1 | -2.3 | -1.2 | -8.8 | 8.1 | 2.4 | 0.7 | · | ·
Cc1oc2c(c(C)cc3oc(=O)c(CC(=O)N[C@@H](CC(C)C)C(=O)O)c(C)c32)c1C | -3.3 | 30.5* | -1.0 | · | -3.4 | 10.8 | 84.8* | 63.9*
COC1OC(CO)C(N=C(C)C)C1O (stereo not given) | · | 8.6 | · | · | · | 10.8 | · | ·
O=C(NN=C(c1ccccc1)c1ccccn1)c1ccccc1 | · | -3.5 | 98.0 | 6.3 | 1.7 | 7.8 | · | ·
CCOC(=O)c1ccc(NC(=O)C(=O)NCCc2ccc(OC)cc2)cc1 | 1.8 | 50.4* | 6.0 | 2.0 | 0.1 | -2.5 | 115.9* | 106.3*
CCc1nnc(NS(=O)(=O)c2ccc(NC(=O)c3ccccc3OC)cc2)s1 | 1.4 | -1.5 | 4.3 | 5.7 | 0.8 | 11.2 | · | ·
COc1ccc(-c2cc(-c3ccco3)[nH]c(=O)c2C#N)cc1OC | -2.7 | 49.3* | 8.0 | -0.9 | -4.6 | 27.9 | 44.2* | 35.8*
CN(C)C(=O)CNc1ccn2nc(-c3cccc(Cl)c3)cc2n1 | · | 13.1 | · | · | · | 1.8 | · | ·
CCOc1ccc(-c2cc(C(=O)NCCCN3CCCC3)c3ccccc3n2)cc1 | 1.3 | 27.9* | 5.0 | -10.6 | 1.6 | 20.7 | 12.3 | 16.0*
COc1ccc(CCNC(=O)Nc2cc(F)c(F)cc2Cl)cc1OC | 0.3 | 0.9 | 65.0 | 3.3 | 1.3 | -4.3 | · | ·
Nc1cc2nc[nH]c2cc1N | -4.6 | 31.8* | · | · | · | 10.5 | 54.5* | 50.5*
Cc1ccsc1C1C(C#N)=C(N)Oc2n[nH]c(C)c21 (stereo not given) | 15.4 | -4.2 | -2.8 | -0.3 | -1.9 | 11.0 | · | ·
COc1ccccc1-n1c(=O)[nH]c2c(C(N)=O)nc(-c3cccnc3)nc21 | 6.2 | 38.9* | 0.4 | 1.9 | 0.3 | 28.2 | 4.0 | 3.8
CN(C)C1(CNC(=O)Nc2ccccc2)CCCCC1 | 0.8 | 1.2 | 2.9 | -4.0 | -0.1 | -3.7 | · | ·
Cc1nc(-c2ccccc2)cc(=O)[nH]1 | -2.0 | 1.3 | -8.1 | 4.7 | -0.6 | -2.8 | · | ·
C[C@@H]1CN([C@@H](C)CO)C(=O)c2cccc(NS(C)(=O)=O)c2O[C@H]1CN(C)CC1CCCCC1 | · | 4.9 | 13.4 | 3.3 | -4.8 | -0.5 | · | ·
COc1ccc(NC(=O)CCc2nnc3ccc(NCc4ccco4)nn23)cc1 | 1.8 | -0.8 | -3.6 | -13.6 | 0.2 | 1.2 | · | ·
COc1ccc(-c2c[nH]c(=O)[nH]c2=O)cc1OC | -6.9 | 4.9 | -4.2 | 1.8 | -1.7 | -2.9 | · | ·
CC(OC(=O)CNC(=O)c1ccco1)C(=O)N(C)c1ccccc1 (stereo not given) | -0.7 | 0.6 | -5.9 | 0.6 | 0.0 | 0.6 | · | ·
O=C(O)CNS(=O)(=O)c1ccc2c3c(cccc13)C(=O)N2 | -103.2 | 37.2* | -0.4 | · | 0.0 | 15.7 | + | 144.9*
